Data on 2 sequences can be found in PMC7862700, “An all-to-all approach to the identification of sequence-specific readers for epigenetic DNA modifications on cytosine”.

Holding throughout (experiment): DAPPL (digital affinity profiling via proximity ligation, sequencing); 10 mM Tris-HCl pH 7.5, 50 mM NaCl, 1 mM DTT, 4% glycerol, room temperature, 30 min; GST-TFs on glutathione beads, 16-mer random dsDNA library, 0.1% formaldehyde crosslink after washing; high values mean tight binding
Settings in all cases: protein: recombinant; tags: N-terminal GST; dsDNA, one strand shown

One experiment addresses T1, FLI1 (Homo sapiens, UniProt Q01543 1-452).
T1 sequence: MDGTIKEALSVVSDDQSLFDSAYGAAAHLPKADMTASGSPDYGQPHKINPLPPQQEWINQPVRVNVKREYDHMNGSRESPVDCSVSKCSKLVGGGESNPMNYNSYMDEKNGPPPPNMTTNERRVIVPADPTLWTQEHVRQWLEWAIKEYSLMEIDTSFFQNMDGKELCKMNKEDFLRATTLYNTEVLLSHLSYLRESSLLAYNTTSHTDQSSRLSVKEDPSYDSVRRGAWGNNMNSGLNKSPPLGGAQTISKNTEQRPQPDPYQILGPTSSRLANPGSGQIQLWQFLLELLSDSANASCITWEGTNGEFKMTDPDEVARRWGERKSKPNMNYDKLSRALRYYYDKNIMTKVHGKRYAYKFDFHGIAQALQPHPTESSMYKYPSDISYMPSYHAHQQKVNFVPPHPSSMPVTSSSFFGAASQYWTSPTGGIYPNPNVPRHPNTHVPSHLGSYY
In a few lines: (§1)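 Binding signal is given per hexamer as its read frequency for a factor divided by its frequency in the tag-only sample. GST-fused human transcription factors were expressed in yeast, captured on glutathione beads, barcoded with DNA and pooled with that sample, then incubated with 200 nmole of a 16-mer random double-stranded DNA library in Tris/NaCl/DTT/glycerol buffer for 30 min at room temperature. The pools were then washed, crosslinked, proximity-ligated, amplified by PCR and sequenced on an Illumina NextSeq500.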

For the next experiment, the target named is T2, ELK1 (Homo sapiens, UniProt P19419 1-428).
T2 sequence: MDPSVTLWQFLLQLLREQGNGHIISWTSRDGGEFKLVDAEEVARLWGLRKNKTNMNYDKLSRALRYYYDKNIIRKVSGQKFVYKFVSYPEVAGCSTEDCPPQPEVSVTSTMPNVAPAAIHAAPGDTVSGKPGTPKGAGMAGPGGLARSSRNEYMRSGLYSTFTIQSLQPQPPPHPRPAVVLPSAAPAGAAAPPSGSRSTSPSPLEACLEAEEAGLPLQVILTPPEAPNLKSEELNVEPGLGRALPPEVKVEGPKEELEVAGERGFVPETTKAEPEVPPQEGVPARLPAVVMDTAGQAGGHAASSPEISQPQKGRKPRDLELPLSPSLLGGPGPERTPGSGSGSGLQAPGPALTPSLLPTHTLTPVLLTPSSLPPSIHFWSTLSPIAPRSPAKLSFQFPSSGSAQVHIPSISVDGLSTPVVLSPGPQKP
In a few lines:
as §1

For a further experiment, the target named is T3, GABPA (Homo sapiens, UniProt Q06546 1-454).
T3 sequence: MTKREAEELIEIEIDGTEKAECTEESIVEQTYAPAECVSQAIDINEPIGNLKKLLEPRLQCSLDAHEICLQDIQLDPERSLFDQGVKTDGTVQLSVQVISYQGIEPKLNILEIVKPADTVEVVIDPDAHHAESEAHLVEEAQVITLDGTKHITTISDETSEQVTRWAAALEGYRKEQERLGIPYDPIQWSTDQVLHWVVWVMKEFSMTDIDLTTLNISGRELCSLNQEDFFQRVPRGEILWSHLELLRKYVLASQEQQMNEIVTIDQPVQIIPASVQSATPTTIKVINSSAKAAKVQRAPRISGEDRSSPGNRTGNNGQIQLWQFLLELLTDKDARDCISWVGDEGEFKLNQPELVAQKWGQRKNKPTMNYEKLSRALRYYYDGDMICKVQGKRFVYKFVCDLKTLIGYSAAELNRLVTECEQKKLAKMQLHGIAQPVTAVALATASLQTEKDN
In short, it runs like this: as §1

A further experiment deals with ELF1 (Homo sapiens, UniProt P32519 1-619). In a few lines:
as §1

The target in a further experiment is T4, EHF (Homo sapiens, UniProt Q9NZC4 1-300).
T4 sequence: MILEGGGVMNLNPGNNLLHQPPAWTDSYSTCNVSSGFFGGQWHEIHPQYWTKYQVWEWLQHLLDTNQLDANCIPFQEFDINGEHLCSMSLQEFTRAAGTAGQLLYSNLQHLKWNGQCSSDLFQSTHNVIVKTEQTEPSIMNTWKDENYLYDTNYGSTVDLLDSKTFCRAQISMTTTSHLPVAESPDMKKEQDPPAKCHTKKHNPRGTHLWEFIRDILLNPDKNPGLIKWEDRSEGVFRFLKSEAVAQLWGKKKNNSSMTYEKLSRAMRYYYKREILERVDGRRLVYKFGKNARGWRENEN
In short, it runs like this:
as §1

The next experiment addresses SPI1 (Homo sapiens, UniProt P17947 1-270). In a few lines: as §1
For another experiment, the target named is SPIB (Homo sapiens, UniProt Q01892 1-262). In a few lines: as §1
The target in a further experiment is T5, FEV (Homo sapiens, UniProt Q99581 1-238).
T5 sequence: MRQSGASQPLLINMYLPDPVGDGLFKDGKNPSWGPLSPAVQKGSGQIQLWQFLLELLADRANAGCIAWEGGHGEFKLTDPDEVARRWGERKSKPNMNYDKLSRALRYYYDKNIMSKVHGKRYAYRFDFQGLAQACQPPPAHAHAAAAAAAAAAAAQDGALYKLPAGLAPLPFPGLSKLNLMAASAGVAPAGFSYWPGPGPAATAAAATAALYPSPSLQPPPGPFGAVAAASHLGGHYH
In a few lines: as §1

For the next experiment, the target named is ETV5 (Homo sapiens, UniProt P41161 1-510). In a few lines: as §1
The target in another experiment is T6, SPIC (Homo sapiens, UniProt Q8N5J4 1-248).
T6 sequence: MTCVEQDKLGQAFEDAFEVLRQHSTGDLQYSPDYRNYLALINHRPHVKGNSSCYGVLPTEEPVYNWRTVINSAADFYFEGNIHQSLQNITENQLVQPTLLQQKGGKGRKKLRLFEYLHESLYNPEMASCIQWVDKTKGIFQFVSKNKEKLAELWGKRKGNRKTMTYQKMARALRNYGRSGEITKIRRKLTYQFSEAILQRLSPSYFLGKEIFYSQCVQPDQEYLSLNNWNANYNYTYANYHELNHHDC
In short, it runs like this:
as §1

The next experiment deals with ELF4 (Homo sapiens, UniProt Q99607 1-663). In short, it runs like this:
as §1

In the next experiment the target is T7, ELK4 (Homo sapiens, UniProt P28324-2 1-405).
T7 sequence: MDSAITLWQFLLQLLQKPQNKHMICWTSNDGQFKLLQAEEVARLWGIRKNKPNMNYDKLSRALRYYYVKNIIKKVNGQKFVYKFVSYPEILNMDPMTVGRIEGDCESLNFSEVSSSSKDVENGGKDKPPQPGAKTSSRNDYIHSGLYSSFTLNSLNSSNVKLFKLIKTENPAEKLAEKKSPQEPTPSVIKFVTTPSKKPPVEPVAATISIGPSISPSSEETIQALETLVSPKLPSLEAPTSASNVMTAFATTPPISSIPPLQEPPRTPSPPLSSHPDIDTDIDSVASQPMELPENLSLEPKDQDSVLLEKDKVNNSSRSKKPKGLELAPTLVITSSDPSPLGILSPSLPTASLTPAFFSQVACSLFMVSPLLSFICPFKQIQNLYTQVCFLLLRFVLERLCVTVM
In a few lines: as §1

The target of a further experiment is T8, ETV2 (Homo sapiens, UniProt O00321 1-342).
T8 sequence: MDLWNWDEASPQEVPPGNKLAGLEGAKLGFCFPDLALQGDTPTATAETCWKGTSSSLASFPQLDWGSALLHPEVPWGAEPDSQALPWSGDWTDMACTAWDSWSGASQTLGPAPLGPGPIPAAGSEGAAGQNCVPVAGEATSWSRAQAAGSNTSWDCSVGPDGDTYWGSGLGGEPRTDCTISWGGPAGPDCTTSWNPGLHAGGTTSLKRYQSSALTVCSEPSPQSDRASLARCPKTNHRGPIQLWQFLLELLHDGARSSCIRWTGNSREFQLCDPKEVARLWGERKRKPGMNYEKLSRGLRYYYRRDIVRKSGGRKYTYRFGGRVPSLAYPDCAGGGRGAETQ
In a few lines:
as §1

The target of a further experiment is CRX (Homo sapiens, UniProt O43186 1-299). In a few lines: as §1
The target of another experiment is T9, ERG (Homo sapiens, UniProt P11308 1-479).
T9 sequence: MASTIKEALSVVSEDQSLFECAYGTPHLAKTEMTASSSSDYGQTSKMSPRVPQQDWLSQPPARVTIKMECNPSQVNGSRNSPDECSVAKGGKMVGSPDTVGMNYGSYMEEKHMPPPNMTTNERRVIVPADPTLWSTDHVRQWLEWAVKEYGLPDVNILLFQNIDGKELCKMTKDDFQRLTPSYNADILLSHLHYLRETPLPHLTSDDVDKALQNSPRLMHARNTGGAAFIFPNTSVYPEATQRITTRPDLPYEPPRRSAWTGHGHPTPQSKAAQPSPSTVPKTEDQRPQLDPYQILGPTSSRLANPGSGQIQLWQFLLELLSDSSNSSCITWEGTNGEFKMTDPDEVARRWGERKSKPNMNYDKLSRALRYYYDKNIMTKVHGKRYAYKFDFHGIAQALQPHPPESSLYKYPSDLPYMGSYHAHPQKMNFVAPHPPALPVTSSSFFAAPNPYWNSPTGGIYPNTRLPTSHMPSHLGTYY
In short, it runs like this: as §1

The target in a further experiment is T10, ELK3 (Homo sapiens, UniProt P41970 1-407).
T10 sequence: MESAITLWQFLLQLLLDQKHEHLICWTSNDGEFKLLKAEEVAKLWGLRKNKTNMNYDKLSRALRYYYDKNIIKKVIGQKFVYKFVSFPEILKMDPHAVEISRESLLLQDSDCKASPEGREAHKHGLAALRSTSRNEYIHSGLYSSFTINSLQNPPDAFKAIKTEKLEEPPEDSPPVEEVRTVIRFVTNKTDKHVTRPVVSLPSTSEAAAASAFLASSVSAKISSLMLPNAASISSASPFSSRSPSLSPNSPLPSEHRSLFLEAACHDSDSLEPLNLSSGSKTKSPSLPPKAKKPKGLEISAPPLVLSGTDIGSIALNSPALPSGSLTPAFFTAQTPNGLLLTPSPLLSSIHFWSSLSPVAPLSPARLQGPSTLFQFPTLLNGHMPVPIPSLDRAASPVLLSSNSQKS
In short, it runs like this:
as §1

The target in another experiment is T11, ELF3 (Homo sapiens, UniProt P78545 1-371).
T11 sequence: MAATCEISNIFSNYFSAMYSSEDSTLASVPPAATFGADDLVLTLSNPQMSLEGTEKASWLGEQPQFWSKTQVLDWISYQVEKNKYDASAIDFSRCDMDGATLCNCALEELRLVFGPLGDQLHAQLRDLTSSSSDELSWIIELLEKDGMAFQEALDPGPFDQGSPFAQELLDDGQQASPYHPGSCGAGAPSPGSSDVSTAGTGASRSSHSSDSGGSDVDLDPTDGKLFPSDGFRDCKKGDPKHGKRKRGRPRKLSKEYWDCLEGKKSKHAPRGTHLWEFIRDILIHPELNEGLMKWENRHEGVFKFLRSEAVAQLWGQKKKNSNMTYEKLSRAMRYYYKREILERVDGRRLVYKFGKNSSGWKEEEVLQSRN
In a few lines:
as §1

A further experiment addresses ETV1 (Homo sapiens, UniProt P50549 1-477). In short, it runs like this:
as §1

Sequence of SPIB (Q01892 whole entry): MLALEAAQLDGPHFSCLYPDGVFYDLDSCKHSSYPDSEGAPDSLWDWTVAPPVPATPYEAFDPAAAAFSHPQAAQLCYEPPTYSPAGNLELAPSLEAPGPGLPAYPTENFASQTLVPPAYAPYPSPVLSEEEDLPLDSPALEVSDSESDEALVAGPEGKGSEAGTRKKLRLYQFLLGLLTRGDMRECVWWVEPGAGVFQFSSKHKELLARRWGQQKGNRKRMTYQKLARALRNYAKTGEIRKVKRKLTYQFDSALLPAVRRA
Sequence of ELF4 (Q99607 whole entry): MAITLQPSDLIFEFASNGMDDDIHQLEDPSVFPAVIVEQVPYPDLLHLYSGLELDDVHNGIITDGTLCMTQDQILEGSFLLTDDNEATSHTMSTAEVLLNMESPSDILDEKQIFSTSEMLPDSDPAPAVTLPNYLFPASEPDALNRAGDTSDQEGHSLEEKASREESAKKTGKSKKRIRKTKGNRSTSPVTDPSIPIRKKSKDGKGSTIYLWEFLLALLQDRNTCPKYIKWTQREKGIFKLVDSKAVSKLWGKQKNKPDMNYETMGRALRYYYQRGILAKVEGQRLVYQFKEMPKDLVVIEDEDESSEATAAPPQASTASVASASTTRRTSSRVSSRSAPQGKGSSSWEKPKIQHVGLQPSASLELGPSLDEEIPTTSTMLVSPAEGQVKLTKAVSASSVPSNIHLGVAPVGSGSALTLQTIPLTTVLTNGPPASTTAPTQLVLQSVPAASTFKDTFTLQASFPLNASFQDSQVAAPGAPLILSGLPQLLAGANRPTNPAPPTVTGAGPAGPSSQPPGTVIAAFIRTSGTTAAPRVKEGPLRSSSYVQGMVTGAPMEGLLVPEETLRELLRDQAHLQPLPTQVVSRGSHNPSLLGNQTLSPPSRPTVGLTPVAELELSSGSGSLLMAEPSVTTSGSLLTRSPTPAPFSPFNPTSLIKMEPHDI
Sequence of CRX (O43186 whole entry): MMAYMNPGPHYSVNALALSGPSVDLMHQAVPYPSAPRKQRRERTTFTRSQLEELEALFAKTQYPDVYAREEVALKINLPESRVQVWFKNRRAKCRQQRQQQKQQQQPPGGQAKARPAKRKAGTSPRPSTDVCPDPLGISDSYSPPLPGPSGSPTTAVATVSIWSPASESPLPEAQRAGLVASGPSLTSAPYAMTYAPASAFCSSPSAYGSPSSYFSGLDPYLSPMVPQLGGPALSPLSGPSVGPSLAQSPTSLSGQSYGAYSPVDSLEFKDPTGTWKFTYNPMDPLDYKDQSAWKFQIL
Sequence of ETV5 (P41161 whole entry): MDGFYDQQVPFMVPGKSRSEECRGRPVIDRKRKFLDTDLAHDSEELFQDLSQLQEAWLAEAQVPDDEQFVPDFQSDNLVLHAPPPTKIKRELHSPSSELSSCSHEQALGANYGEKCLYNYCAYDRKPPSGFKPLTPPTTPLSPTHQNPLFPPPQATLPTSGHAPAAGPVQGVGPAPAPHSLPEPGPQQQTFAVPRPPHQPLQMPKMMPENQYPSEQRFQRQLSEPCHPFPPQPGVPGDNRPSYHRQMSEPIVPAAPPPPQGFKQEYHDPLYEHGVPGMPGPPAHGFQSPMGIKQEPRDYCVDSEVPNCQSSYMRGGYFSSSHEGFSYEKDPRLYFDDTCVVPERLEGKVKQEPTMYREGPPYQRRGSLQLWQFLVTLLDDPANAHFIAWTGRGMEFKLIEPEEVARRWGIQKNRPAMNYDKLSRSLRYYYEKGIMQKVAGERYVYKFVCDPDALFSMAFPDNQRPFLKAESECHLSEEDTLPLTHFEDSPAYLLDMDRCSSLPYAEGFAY
Sequence of ELF1 (P32519 whole entry): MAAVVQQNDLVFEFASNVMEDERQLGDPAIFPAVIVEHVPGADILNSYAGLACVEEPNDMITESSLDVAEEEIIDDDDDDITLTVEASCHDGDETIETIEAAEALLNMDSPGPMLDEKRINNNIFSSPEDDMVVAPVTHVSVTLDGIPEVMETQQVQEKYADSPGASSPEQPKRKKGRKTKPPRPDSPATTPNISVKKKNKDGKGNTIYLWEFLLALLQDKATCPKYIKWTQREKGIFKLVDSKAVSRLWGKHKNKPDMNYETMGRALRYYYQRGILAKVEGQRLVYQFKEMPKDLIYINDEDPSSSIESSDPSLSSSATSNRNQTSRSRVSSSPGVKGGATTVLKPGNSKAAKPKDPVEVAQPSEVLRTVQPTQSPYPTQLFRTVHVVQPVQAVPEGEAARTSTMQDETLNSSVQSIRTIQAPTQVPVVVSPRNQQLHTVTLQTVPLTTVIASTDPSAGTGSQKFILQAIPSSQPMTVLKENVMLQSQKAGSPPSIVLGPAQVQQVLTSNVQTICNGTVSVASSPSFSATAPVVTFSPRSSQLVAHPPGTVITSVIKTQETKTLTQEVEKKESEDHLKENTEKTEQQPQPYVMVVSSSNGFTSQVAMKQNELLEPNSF
Sequence of ETV1 (P50549 whole entry): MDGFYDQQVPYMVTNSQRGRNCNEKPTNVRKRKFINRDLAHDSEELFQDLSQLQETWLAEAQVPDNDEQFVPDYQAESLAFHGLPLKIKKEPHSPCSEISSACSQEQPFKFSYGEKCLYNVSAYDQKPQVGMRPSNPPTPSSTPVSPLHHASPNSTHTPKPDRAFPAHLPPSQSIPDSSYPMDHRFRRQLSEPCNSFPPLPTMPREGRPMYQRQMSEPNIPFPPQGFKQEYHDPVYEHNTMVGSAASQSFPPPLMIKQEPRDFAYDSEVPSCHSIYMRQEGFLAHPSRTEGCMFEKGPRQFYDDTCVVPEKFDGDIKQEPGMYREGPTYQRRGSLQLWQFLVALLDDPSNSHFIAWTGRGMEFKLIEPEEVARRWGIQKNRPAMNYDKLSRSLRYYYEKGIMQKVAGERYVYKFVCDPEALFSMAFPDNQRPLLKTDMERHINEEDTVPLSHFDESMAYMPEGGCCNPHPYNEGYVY

Take TGCCTA: the binding signal with FLI1 is 1.02 fold enrichment (6-mer frequency, TF over GST control); in the experiment with ELK1, 1.12 fold enrichment (6-mer frequency, TF over GST control); in the experiment with GABPA, 1.01 fold enrichment (6-mer frequency, TF over GST control); in the experiment with ELF1 it was 1.11 fold enrichment (6-mer frequency, TF over GST control); with EHF, 1.09 fold enrichment (6-mer frequency, TF over GST control); with SPI1 it was 1.04 fold enrichment (6-mer frequency, TF over GST control). Moreover, the binding signal in the experiment with SPIB was 1.07 fold enrichment (6-mer frequency, TF over GST control); in the experiment with FEV, 1.05 fold enrichment (6-mer frequency, TF over GST control); in the experiment with ETV5 it was 1 fold enrichment (6-mer frequency, TF over GST control); with SPIC it was 1.18 fold enrichment (6-mer frequency, TF over GST control); with ELF4 it was 1.09 fold enrichment (6-mer frequency, TF over GST control); with ELK4, 1.24 fold enrichment (6-mer frequency, TF over GST control). In addition, the binding signal in the experiment with ETV2 was 1.17 fold enrichment (6-mer frequency, TF over GST control); with CRX, 1.08 fold enrichment (6-mer frequency, TF over GST control).

Take GGGCTA: the binding signal is 1.1 fold enrichment (6-mer frequency, TF over GST control) with FLI1; 1.05 fold enrichment (6-mer frequency, TF over GST control) in the experiment with ELK1; 1.08 fold enrichment (6-mer frequency, TF over GST control) with GABPA; 1.16 fold enrichment (6-mer frequency, TF over GST control) with ERG; 1.16 fold enrichment (6-mer frequency, TF over GST control) in the experiment with ELF1; 1.18 fold enrichment (6-mer frequency, TF over GST control) with EHF. Further, the binding signal in the experiment with SPIB is 1.15 fold enrichment (6-mer frequency, TF over GST control); in the experiment with ELK3, 1.06 fold enrichment (6-mer frequency, TF over GST control); with FEV, 1.04 fold enrichment (6-mer frequency, TF over GST control); in the experiment with ETV5, 1.06 fold enrichment (6-mer frequency, TF over GST control); with SPIC it was 1.23 fold enrichment (6-mer frequency, TF over GST control); with ELF4, 1.17 fold enrichment (6-mer frequency, TF over GST control). Moreover, the binding signal was 1.29 fold enrichment (6-mer frequency, TF over GST control) with ELK4; 1 fold enrichment (6-mer frequency, TF over GST control) with ELF3; 1.15 fold enrichment (6-mer frequency, TF over GST control) with CRX; 1.11 fold enrichment (6-mer frequency, TF over GST control) in the experiment with ETV1.
